# Laboratory results taken from PubChem BioAssay AID504467 (National Center for Advancing Translational Sciences (NCATS), 2011).
# The campaign covered roughly 330,000 compounds. About 7,700 (2.3%) were called active. Not shown: some 26% with an inconclusive outcome. Calls follow the shape of the dose curve; as a rule, active = well fitted inhibition curve with a large enough effect; inconclusive = small, poorly fitted or top-dose-only effect, or effect the other way; inactive = flat fitted curve, though single readings scatter. For the sample, actives were picked, then their nearest neighbours and some compounds at random.
# Assay: qHTS screen for small molecules that inhibit ELG1-dependent DNA repair in human embryonic kidney (HEK293T) cells expressing luciferase-tagged ELG1; also: nearly all actives have a fitted effect of over 55% in size
# Settings: HEK293T ELG1-luciferase reporter, luminescence, 16 h, DNA damage induced by 5-fluorouridine; series mostly up to 46.1 µM; activity change, negative = inhibition: at the top concentration
# From the text: NIH Molecular Libraries Probe Production Network [MLPCN] NIH Chemical Genomics Center [NCGC] MLPCN Grant: 1 R03 MH092164-01 Assay Provider: Kyungjae Myung, NHGRI, NIH Keywords: MLPCN, qHTS, NCGC, genotoxicity, cancer Assay Overview: Cancer cells divide rapidly compared to normal cells in the body. During cell division, cancer cells need to duplicate their genome by DNA replication. The failure of genome duplication leads to cancer cells' death. Therefore, inhibitors of DNA replication could specifically kill cancer cells. Based on this concept, many chemotherapeutic agents were developed and have been used to treat cancer patients. However, there are a limited number of agents available in the clinical setting, and some of those that do exist have low efficacy and severe side effects. Therefore, if we can find the compounds that effectively block DNA replication either by directly damaging DNA or by inhibiting other cellular mechanisms, the options for cancer treatment will be broadened. With this in mind, we developed a quantitative high-throughput ELG1-luciferase reporter gene assay. Small molecules that specifically block ELG1 function in response to DNA damage can be identified by monitoring the suppression of luciferase activity. Since ELG1 defines a pathway for repairing DNA damage, agents blocking ELG1 function can be used to sensitize cancer cells to chemotherapeutic agents whose mechanism of action involves the induction of DNA damage.
# Assay Protocol Summary: For genotoxicity screening, 2,000 cells in 4 uL/well were dispensed into white, solid-bottom 1536-well plates using a solenoid-based dispenser. Following transfer of 1 uL 5-Fluorouridine and 23 nL compound or DMSO vehicle by a pin tool, the plates were incubated 16 hr at 37 °C and 5% CO2. 5 ul ONE-Glo (Promega) was then added to each plate and following a 30 min incubation at room temperature, luciferase activity was quantified on a ViewLux CCD-based plate reader.
# % is scaled to controls: 0 for no effect and ±100 for the full control effect; potency is read from the fitted curve at half-maximal effect.
SMILES,"activity change, negative = inhibition",Potency
CCOC(=O)c1c(C)[nH]c2c1-c1ccccc1C(=O)C2=O,–,2.91 µM (active)
Cc1cccc(NC(=O)CSc2nc3[nH]ncc3c(=O)[nH]2)c1,13% (inactive),–
CC(=O)c1ccc(S(=O)(=O)N2CCC3(CC2)OCCO3)cc1,1.56% (inactive),–
O=C1CCCc2c1nc(-c1cccc(Cl)c1)n2O,10.7% (inactive),–
COc1ccc(CCN(C)C(=O)C23CC4CC(CC(Cl)(C4)C2)C3)cc1OC,-13.6% (inactive),–
O=C(CNC(=O)c1n[nH]c2ccccc12)Nc1cc(Cl)ccc1Cl,2.2% (inactive),–
COc1ccc(C)cc1NC(=O)C(OC(=O)c1cccc(S(=O)(=O)N(C)c2ccccc2)c1)c1ccccc1 (stereo not drawn),-3.11% (inactive),–
COc1ccc(NC(=O)c2cc3nc(-c4ccccc4)cc(C)n3n2)cc1OC,–,10.3 µM (active)
COc1ccc(NC(=O)NCCN2CCN(c3ccc(C)cc3)CC2)c(Cl)c1,-0.113% (inactive),–
Cn1c(=O)c2c(nc(N/N=C/c3cccs3)n2Cc2ccc(Br)cc2)n(C)c1=O,–,20.6 µM (active)
CCCCn1c(N)c(N(CC)C(=O)c2ccc(N(C)S(=O)(=O)c3ccc(C)cc3)cc2)c(=O)[nH]c1=O,2.79% (inactive),–
O=C(NCCCO)c1cc2c([nH]c3ccccc32)c(-c2ccc(F)cc2)n1,–,18.3 µM (active)
CNS(=O)(=O)c1cccc(C(=O)OCC(=O)N2c3ccccc3NC(=O)C2(C)C)c1,2.59% (inactive),–
COc1ccc(CCNC(=O)CSc2nnc(-c3cccc(F)c3)o2)cc1OC,-0.414% (inactive),–
Cc1ccc(NC(=S)NCCc2ccc(Cl)cc2)c(C)c1,1.86% (inactive),–
Cc1ccc(C)c(OCC(=O)N2CCN(C(=O)c3ccco3)CC2)c1,0.168% (inactive),–
COc1cc(CN2CCCC(C(=O)c3ccc(SC)cc3)C2)cc(Cl)c1O (stereo not drawn),-21% (inactive),–
CCOC(=O)N1CCN(C(=O)c2ccc3c(=O)n(CCc4ccc(OC)c(OC)c4)c(=O)[nH]c3c2)CC1,-21.5% (inactive),–
COC(=O)c1c(NC(=O)c2ccccc2F)sc2c1C(C(=O)OC)CC2 (stereo not drawn),-3.34% (inactive),–
CC(=O)c1ccc(N2CCN(C(=O)CCc3ccccc3)CC2)cc1,6.73% (inactive),–
O=C(Cc1cc(=O)[nH][nH]1)N/N=C/c1ccccc1[N+](=O)[O-],19.7% (inactive),–
CCOC(=O)c1cccc(NC(=O)CCc2c(C)nc3ncnn3c2C)c1,-7.17% (inactive),–
O=C(NCC(c1ccco1)N1CCc2ccccc21)c1cccc(F)c1 (stereo not drawn),-6.47% (inactive),–
COc1cc(NC(=O)c2[nH]cnc2C(N)=O)cc(C(=O)Nc2cccc(C(F)(F)F)c2)c1,–,5.8 µM (active)

SMILES,"activity change, negative = inhibition",Potency
O=C(CSc1nc2ccccc2c(=O)[nH]1)Nc1nc(-c2ccc(Br)cc2)cs1,0% (inactive),–
Cc1ccc(S(=O)(=O)NCC2CCC(C(=O)N3CCOCC3)CC2)cc1 (stereo not drawn),12.9% (inactive),–
CCOC(=O)c1cnc2[nH]c3ccccc3n2c1=O,4.07% (inactive),–
CC(C)(CNC(=O)c1ccc(Cl)c(S(=O)(=O)N2CCc3ccccc3C2)c1)N1CCOCC1,–,1.83 µM (active)
O=C(CSc1nccn1-c1cccc(F)c1)NC1CCCC1,4.69% (inactive),–
CN(c1ccccc1)S(=O)(=O)c1ccc(Cl)c(C(=O)NCCc2c[nH]c3ccccc23)c1,–,18.4 µM (active)
Cc1cccc(N2C(=O)N3[C@H](c4ccc(F)cc4)[C@@H]4C(=O)N(C5CCCCC5)C(=O)[C@@H]4[C@]3(Cc3ccccc3)C2=O)c1,-2.6% (inactive),–
O=C(c1cccs1)N1CCN(Cc2ccc3c(c2)OCO3)CC1,-19.8% (inactive),–
Cc1noc(/C=C/c2ccco2)c1S(=O)(=O)N1CCC(C(=O)Nc2ccc(Cl)cn2)CC1,–,5.8 µM (active)
FC(F)(F)c1nc2ccccc2nc1N/N=C/c1ccc(Cl)cc1,-5.61% (inactive),–
COc1ccc2nc(/N=C(\N)NC(=O)Nc3ccccc3)nc(C)c2c1,-16.6% (inactive),–
O=S(=O)(c1ccc(NC(=S)NN=C(C2CC2)C2CC2)cc1)N1CCOCC1,7.52% (inactive),–
COc1cccc(OC)c1C(=O)NC(=S)NCc1ccco1,14% (inactive),–
CCOC(=O)CSc1nc(N2CCOCC2)c2c(c1C#N)CC(C(C)C)OC2 (stereo not drawn),-13.9% (inactive),–
CCCSc1nc2c(c(=O)[nH]c(=O)n2C)n1CCc1ccccc1,-5.55% (inactive),–
Cc1ccc(Br)c(NS(=O)(=O)c2cccc(C(=O)N3CCNC(=O)C3)c2)c1,11.5% (inactive),–
O=C(c1ccc(S(=O)(=O)N2CCCC2)cc1)N1CCN(c2ccccc2F)CC1,13.3% (inactive),–
O=C(CCNC(=O)c1ccccc1Cl)NCc1ccco1,4.02% (inactive),–
COc1ccc(Cl)cc1NC(=O)CN(C)C(=O)c1cc(-c2cccs2)nn1-c1ccccc1,-10.8% (inactive),–
O=c1ccc2c(-c3ccccc3S(=O)(=O)O)c3ccc(O)c(O)c3oc-2c1O,–,35.5 µM (active)
COc1cc(C(=O)NC2CCN(Cc3ccccc3)CC2)cc(Cl)c1OC(C)C,-12.8% (inactive),–
CC[C@]1(C(=O)OC)[C@H]2C(=O)N(C)C(=O)[C@H]2[C@H]2CN(C)C(=NCc3ccccc3)N21,0.774% (inactive),–
CCCN(CC1CC1)C(=S)NC(=O)c1ccccc1Br,-17.4% (inactive),–
CCC(=O)OCCNc1nc(-c2ccccc2)nc2ccccc12,-11% (inactive),–
